These results are taken from PubChem BioAssay (NCATS).

Records with an inconclusive call do not appear. Entries that show only a call come without a potency. Active and inactive are the calls of the source. Calls follow the shape of the dose curve; as a rule, active = well fitted curve in the direction sought with a large enough effect; inconclusive = small, poorly fitted or top-dose-only effect, or another doubt; inactive = no such curve, though single readings can be large; an effect the other way counts as inactive or inconclusive.

Assay [1] addresses Aldehyde dehydrogenase, mitochondrial (Homo sapiens) (UniProt P05091). As to the kind of experiment: qHTS for Inhibitors of the Aldehyde Dehydrogenase Family (ALDH2) Primary screen (AID 2061308). Also: nearly all actives have a fitted effect of over 55% in size. A general note: In qHTS, concentration-response curves come from the screen itself.
Assay [2] concerns the target Retinaldehyde dehydrogenase 3 (Homo sapiens) (UniProt P47895). As to the kind of experiment: qHTS for Inhibitors of the Aldehyde Dehydrogenase Family (ALDH1A3) Primary screen (AID 2061315).

As for `CS(=O)(=O)c1ccccc1-c1csc(N2CCC(C(N)=O)CC2)n1`, the Potency entry in assay [1] and in assay [2] was “inactive” in each case.
In the case of `CC1=C(C(=O)Nc2nnc(-c3ccccc3)s2)C(c2nn(C)cc2Cl)N=C(Nc2nc3ccccc3o2)N1` (centres undefined), the Potency result in assay [1] and in assay [2] was “inactive” each time.
Take `OCc1ccnc(NC(=S)N2CCN(c3cccc(C(F)(F)F)c3)CC2)c1`: the Potency entry in assay [1] and in assay [2] was “inactive” each time.
Take `O=C(OCC#CCSc1nnc(-c2cccc3ccccc23)o1)c1cnc[nH]1`: the Potency entry in assay [1] and in assay [2] was “inactive” in each case.
Consider `Fc1ccc(-c2nnc(CCCCSc3nnc(-c4cccc5ccccc45)o3)o2)cc1`, for which the Potency entry in assay [1] and in assay [2] was “inactive” each time.
Regarding `CC(C)Cc1ccc(-c2ccc(=O)n(CC(=O)NCCc3ccccc3)n2)cc1`, the Potency entry in assay [1] and in assay [2] was “inactive” in each case.
Turning to `COC(=O)c1ccccc1C(=O)Nc1nc(-c2ccccc2)cs1`, the Potency entry in assay [1] and in assay [2] was “inactive” throughout.
As to `COc1cc(F)c(S(=O)(=O)N2CCCN(S(=O)(=O)c3ccc(NC(C)=O)cc3)CC2)c(F)c1`, the Potency entry in assay [1] and in assay [2] was “inactive” throughout.
Regarding `COc1ccc2nc(-c3ccc(F)cc3Cl)sc2c1`, the Potency result in assay [1] and in assay [2] was “inactive” throughout.
As to `Cc1ccc(NC(=O)CN2C(=O)N/C(=C\c3cccn3-c3ccc([S+](N)(=O)[O-])cc3)C2=O)cc1`, the Potency result in assay [1] and in assay [2] was “inactive” each time.
For the compound `O=C(O)c1cccc(-c2cccc(-c3nn4c(=O)cc(N5CCNCC5)nc4s3)c2)c1`, the Potency result in assay [1] and in assay [2] was “inactive” each time.
With `C#CCOc1ccc(C(C)=O)cc1-c1nnc2n1N=C(c1ccc(OC)c(O[C@@H]3CCOC3)c1)CS2`, the Potency entry in assay [1] and in assay [2] was “inactive” each time.
Consider `Cc1ccc([S+](=O)([O-])n2cc(-c3ccc(-c4ccccc4)cc3)c3ccccc32)cc1`, for which the Potency result in assay [1] and in assay [2] was “inactive” throughout.
`Fc1ccccc1-c1nc(NCc2ccc(-c3cccnc3)cc2)c2ccccc2n1`: the Potency entry in assay [1] and in assay [2] was “inactive” in each case.
`Cc1cc(C)nc(NC(=S)N2CCN(c3nc4ccccc4o3)CC2)c1`: the Potency result in assay [1] and in assay [2] was “inactive” in each case.
Turning to `CCC1CCCN(C(=O)CC(c2ccc3c(c2)OCO3)c2c(O)cc(OC)cc2OC)C1` (centres undefined), the Potency entry in assay [1] and in assay [2] was “inactive” in each case.
Turning to `CCOc1ccccc1-c1nnc2n1N=C(c1cc(OC)ccc1OC)CS2`, the Potency entry in assay [1] and in assay [2] was “inactive” each time.
In the case of `Cc1ccc(OCCn2c(CCNC(=O)Cc3cc(F)ccc3F)nc3ccccc32)cc1`, the Potency result in assay [1] and in assay [2] was “inactive” each time.
For `CCCCNc1nc(C)nc2c1nc(-c1ccccc1)n2C(C)CCCN(CC)CC` (centres undefined), the Potency entry in assay [1] and in assay [2] was “inactive” in each case.
Consider `O=C(/C=C/c1ccc(OC(F)(F)F)cc1)Nc1cccc([S+](=O)([O-])Nc2ccccc2F)c1`, for which the Potency result in assay [1] and in assay [2] was “inactive” each time.
`O=C(Nc1ccc2ccccc2c1)Nc1nnc(-c2ccccc2F)s1`: the Potency entry in assay [1] and in assay [2] was “inactive” each time.
Turning to `CO[C@H]1C[C@@H]2CC[C@@H](C)[C@@](O)(O2)C(=O)C(=O)N2CCCC[C@H]2C(=O)O[C@H]([C@@H](C)C[C@@H]2CC[C@@H](O)[C@H](OC)C2)CC(=O)[C@H](C)/C=C(\C)[C@@H](O)[C@@H](OC)C(=O)[C@H](C)C[C@H](C)/C=C/C=C/C=C/1C`, the Potency entry in assay [1] and in assay [2] was “inactive” throughout.
As for `COCCN(CCOC)c1nc(C)nc2c1nc(-c1ccccc1)n2CCCN(C)C`, the Potency result in assay [1] and in assay [2] was “inactive” throughout.
`O=C1CCCC2=C1[C@@]1(CCC(c3ccccc3)C1)N=C(Nc1nc3ccccc3o1)N2` (some centres undefined): the Potency entry in assay [1] and in assay [2] was “inactive” in each case.
In the case of `Cc1ccc(S(=O)(=O)Nc2ccncc2C(=O)Nc2nc(-c3ccccc3)cs2)cc1`, the Potency entry in assay [1] and in assay [2] was “inactive” in each case.
`c1ccc(OCc2nnc3n2N=C(c2ccccc2)CS3)cc1`: the Potency entry in assay [1] and in assay [2] was “inactive” each time.
Turning to `CC1(C)C[C@@H]2C[C@@](C)(CN2S(=O)(=O)c2ccc(C(=O)Nc3ccc(Cl)c(S(=O)(=O)N4CCOCC4)c3)cc2)C1`, the Potency entry in assay [1] and in assay [2] was “inactive” throughout.
Consider `Cc1cccc(NC(=O)c2cc(-c3ccc(C)c(C)c3)nc3ccccc23)c1`, for which the Potency result in assay [1] and in assay [2] was “inactive” throughout.
For the compound `Nc1ncnc2c1C(c1ccccc1)c1c(ccc3ccccc13)O2` (centres undefined), the Potency result in assay [1] and in assay [2] was “inactive” in each case.
As for `CC(=O)Nc1sc2c(c1-c1ccc3c(c1)OCCCO3)CCNC2`, the Potency entry in assay [1] and in assay [2] was “inactive” in each case.
Turning to `Cc1sc(C)c2c1C(=O)NS2(=O)=O`, the Potency result in assay [1] and in assay [2] was “inactive” throughout.
In the case of `CNc1oc(-c2ccccc2-c2ccccc2)nc1C#N`, the Potency result in assay [1] and in assay [2] was “inactive” each time.
Take `N#Cc1cccc(Nc2ncc(-c3cccc4ccccc34)o2)c1`: the Potency entry in assay [1] and in assay [2] was “inactive” in each case.
As to `O=C(c1ccccc1O)N(Cc1cccs1)Cc1cccs1`, the Potency result in assay [1] and in assay [2] was “inactive” throughout.
Turning to `Cc1cc(NS(=O)(=O)c2ccc(NC(=O)c3ccc(Cl)c(Cl)c3)cc2)no1`, the Potency entry in assay [1] and in assay [2] was “inactive” in each case.
On to `O=C(O)c1ccc(CSc2nnc(-c3cccc([S+](=O)([O-])NC4CCCC4)c3)n2-c2ccccc2)cc1`, for which the Potency result in assay [1] and in assay [2] was “inactive” each time.
As for `Cc1ccc(OCCn2c(CCNC(=O)/C=C/c3ccccc3)nc3ccccc32)cc1`, the Potency entry in assay [1] and in assay [2] was “inactive” each time.
